According to US20050164186, “Alteration of restriction endonuclease specificity by genetic selection” (published 2005):

Target: T1, BstYI NN1 (K133N/S172N) (Bacillus stearothermophilus, K133N,S172N)
T1 chain: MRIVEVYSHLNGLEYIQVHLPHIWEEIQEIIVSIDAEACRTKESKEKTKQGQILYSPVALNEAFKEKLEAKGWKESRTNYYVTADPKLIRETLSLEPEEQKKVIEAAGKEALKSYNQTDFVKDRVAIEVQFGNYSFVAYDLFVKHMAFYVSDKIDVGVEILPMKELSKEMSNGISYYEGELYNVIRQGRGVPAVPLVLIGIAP
Test: cleavage_in_vitro; 60 C
Details: label: radiolabel; dsDNA, one strand shown

## AGATCC
  cleavage activity: 7 fold lower than AGATCT
